# Assay results as given in PubChem BioAssay (NCI).
# This is part of a sample that, as a whole, favours compounds with a hit. Of some 83,000 tested, about 20% had one in any assay.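 Single-dose data. Exposure time 48 hours. Values below 10 considered active.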 A number with no mark means an inactive call. Activity calls are given as the source filed them.
# How the values were obtained:
# Assay in all cases: NCI-60 one-dose screen, 48 h (100 = growth as untreated, 0 = no growth, -100 = all killed)
# Details in all cases: 10 µM unless noted
# NCI-H23 lung = system: NCI-H23 lung
# NCI-H226 lung = system: NCI-H226 lung
# NCI-H322M lung = system: NCI-H322M lung
# HOP-62 NSCLC = system: HOP-62 NSCLC
# NCI-H460 lung = system: NCI-H460 lung
# HOP-92 NSCLC = system: HOP-92 NSCLC
# NCI-H522 lung = system: NCI-H522 lung
# A549/ATCC NSCLC = system: A549/ATCC NSCLC
# 786-0 renal = system: 786-0 renal
# COLO 205 colon = system: COLO 205 colon
# DU-145 prostate = system: DU-145 prostate
# K-562 leukemia = system: K-562 leukemia
# MALME-3M melanoma = system: MALME-3M melanoma
# MDA-MB-231 breast = system: MDA-MB-231 breast
# RXF 393 renal = system: RXF 393 renal
# SF-268 CNS = system: SF-268 CNS
# SF-295 CNS = system: SF-295 CNS
# SF-539 CNS = system: SF-539 CNS
# UACC-257 melanoma = system: UACC-257 melanoma
# M14 melanoma = system: M14 melanoma
Compound,growth (NCI-H23 lung),growth (NCI-H226 lung),growth (NCI-H322M lung),growth (HOP-62 NSCLC),growth (NCI-H460 lung),growth (HOP-92 NSCLC),growth (NCI-H522 lung),growth (A549/ATCC NSCLC),growth (786-0 renal),growth (COLO 205 colon),growth (DU-145 prostate),growth (K-562 leukemia),growth (MALME-3M melanoma),growth (MDA-MB-231 breast),growth (RXF 393 renal),growth (SF-268 CNS),growth (SF-295 CNS),growth (SF-539 CNS),growth (UACC-257 melanoma),growth (M14 melanoma)
CCCC(=O)NC(c1ccc2c(c1)OCO2)c1ccc2cccnc2c1O (stereo not given),24.1%,12.2%,25.9%,20.4%,9.17% (active),31.4%,-4.35% (active),20.8%,19.8%,8.58% (active),36.5%,7.6% (active),13.4%,31.2%,18.3%,15.8%,13.9%,9.93% (active),19.1%,4.9% (active)
C#CCn1cnc2c(Nc3cccc(NC(=O)C=C)c3)ncnc21,89.7%,66.3%,103%,75.2%,80.3%,68.5%,79.4%,63.9%,61.7%,84.4%,86.4%,72.7%,78.9%,80%,85.2%,63.4%,80.5%,66.8%,75.6%,76.6%
C=CC(=O)NCc1ccc(Nc2nccc(-c3ccc(N4CCCC4)c(C#N)c3)n2)cc1,49.7%,39.9%,41%,17.1%,23.3%,36.8%,19.2%,19.2%,17.6%,31.4%,46.3%,21%,44.9%,75.6%,-1.91% (active),49.7%,22.9%,28%,39.8%,36.1%
COc1cc(-c2cc(-c3ccc(N(C)C)cc3)nc(N3CCC(O)CC3)c2C#N)cc(OC)c1OC,3.6% (active),-6.93% (active),25.8%,41.4%,-27.9% (active),-25% (active),-36.3% (active),11.5%,-3.55% (active),-17.2% (active),33%,1.74% (active),-45.3% (active),-50.9% (active),-5.34% (active),22.1%,-44.3% (active),-0.969% (active),-51.8% (active),-69.3% (active)
O=C1c2ccc3c4ccc5c6c(ccc(c7ccc(c2c37)C(=O)N1CCC[P+](c1ccccc1)(c1ccccc1)c1ccccc1)c64)C(=O)N(CCC[P+](c1ccccc1)(c1ccccc1)c1ccccc1)C5=O,28.1%,105%,84.2%,60.3%,28%,77.3%,67.6%,43.8%,91.2%,15.5%,40.8%,16.4%,-27.8% (active),59.6%,95%,57.6%,42.5%,47.4%,21.5%,18.8%
CCOC(=O)Cn1c(O)c(N=Nc2ccc(S(N)(=O)=O)cc2)c2cc(Br)ccc21,77.1%,85.9%,77.7%,65%,44.1%,96.4%,70.8%,30.7%,99.2%,58%,78.7%,65.4%,79.5%,67.6%,43.3%,97.2%,96.8%,16%,96.3%,87.8%
CN(C)c1ccc(Nc2cc(-c3cccc(OC(F)(F)F)c3)nc3ccc(N4CCCC4)cc23)cc1,27.2%,103%,46.3%,61.3%,-70.9% (active),85.3%,87.7%,-32.8% (active),2.11% (active),70.6%,50.3%,-20.9% (active),-90.4% (active),12.3%,88.8%,-13.4% (active),108%,91.6%,14.1%,-76.3% (active)
Cc1oc(-c2ccc(Cl)cc2)nc1/C=C/C(=O)c1ccccc1,98.8%,88.4%,101%,110%,103%,88.4%,93.1%,99.1%,96.4%,114%,109%,99.1%,97.6%,101%,106%,97.1%,99.9%,99.5%,106%,104%
O=Cc1ccc([N+](=O)[O-])s1,93.2%,105%,98.4%,105%,106%,103%,101%,95.2%,108%,107%,110%,75.4%,115%,85.2%,123%,96.6%,107%,86.5%,97.3%,92%
C/C(=N\NC(=O)c1ccccc1O)c1cccc(/C(C)=N/NC(=O)c2ccccc2O)n1,44.4%,50%,38.7%,30.3%,21.3%,43.5%,61.4%,54.6%,33.6%,35.2%,55.8%,57.2%,20.9%,52.7%,93.7%,31.8%,7.95% (active),-24.4% (active),87.6%,48.6%
COc1ccc(/C=N/NC(=O)CCN2c3ccccc3Sc3ccccc32)cc1,75.6%,86.5%,83.4%,75.3%,85.4%,62.7%,62.1%,77.6%,91.5%,88.5%,102%,24%,71.7%,76.6%,66.6%,96.7%,68.8%,85.2%,99.8%,65.4%
C[C@]12CC[C@@H]3c4ccc(O)c([N+](=O)[O-])c4CC[C@H]3[C@@H]1CCC2=O,95.7%,95.7%,99%,104%,112%,86.6%,85.8%,102%,90.1%,159%,117%,96.7%,98.5%,91.4%,97%,66.7%,98.7%,98.2%,106%,102%
O=[N+]([O-])c1ccc(-c2nc(N3CCOCC3)c3c4c(sc3n2)CCCC4)cc1,88.8%,85%,96.3%,82.4%,107%,111%,79.3%,95.7%,93%,90.9%,113%,99.6%,89.2%,81%,104%,94.8%,87.4%,102%,92.7%,85.6%
O=C(CCc1nnc(Cn2cnc3nc[nH]c3c2=O)o1)c1nc2ncccc2[nH]1,97.4%,101%,92.3%,97.3%,105%,104%,94.3%,98.1%,93.7%,104%,108%,99.7%,97.5%,94.7%,102%,96.1%,101%,95%,105%,96.5%
O=C(/C=C(/C=C/c1cccc2[nH]ccc12)OB(F)F)/C=C/c1cccc2[nH]ccc12,-34.8% (active),-54.9% (active),0.979% (active),-35.7% (active),0.502% (active),-27.2% (active),-71.4% (active),-30.9% (active),-60.1% (active),-70.6% (active),2.94% (active),-2.54% (active),-26.9% (active),-10.7% (active),-87.2% (active),2.01% (active),-49.5% (active),-25.8% (active),-47.3% (active),-34.2% (active)
